Assay outcomes: PubChem, National Center for Advancing Translational Sciences (NCATS)
HPGD inh: blocks human HPGD enzyme activity | Potency, µM, for the others: at the top dose activity change, negative = inhibition, most hits filed as inhibitors | purified HPGD, NADH fluorescence kinetic, PGE2 substrate | AID 894 | 150,000 compounds, 4.3% hits; further: potency means the concentration at half of the fitted maximal effect
Target sequence (P15428 whole entry, looked up): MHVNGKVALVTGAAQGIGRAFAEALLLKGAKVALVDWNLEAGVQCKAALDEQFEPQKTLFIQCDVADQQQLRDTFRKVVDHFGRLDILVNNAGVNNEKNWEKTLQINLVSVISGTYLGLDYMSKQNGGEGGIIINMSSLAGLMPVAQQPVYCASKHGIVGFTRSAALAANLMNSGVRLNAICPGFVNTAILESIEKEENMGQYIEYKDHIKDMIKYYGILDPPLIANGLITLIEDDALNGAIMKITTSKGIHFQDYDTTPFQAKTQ
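NADH formation kinetics: reaction with 30 uM PGE2 and 1 mM NAD+ (final), 20 nM enzyme, Tris-HCl pH 8 with Tween 20, after 15 min compound preincubation at room temperature. Fluorescence change, last versus first of five reads.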
PNC assembly inh: perinucleolar compartment assembly inhibition; 140,000 compounds, 3.1% hits; AID 2417; activity change (PNC), negative = inhibition, % at 10 µM; PC3M PTB-GFP, PNC prevalence imaging, 16 h; active compounds read low;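 active means readout at or below -70, meaning at least 70% loss of cells showing the perinucleolar compartment, a nuclear body marking cancer cells; inconclusive means readout between -30 and a set limit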;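 further: plate controls were DMSO wells for no effect and camptothecin positive control wells for full effect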
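PC3M cells stably expressing PTB-GFP, 750–1000 cells/well, treated 16 h at 37 °C with compound (23 nl of library stock), in duplicate. After paraformaldehyde fixation and Hoechst stain, imaged at 20x; PNC prevalence scored by image analysis.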
ALDH1A1 block: blocks purified human ALDH1A1 activity; Potency, µM (doses to about 75.3 µM), for the others: at the highest dose activity, negative = inhibition, actives largely listed as inhibitors; AID 1030; Purified ALDH1A1, NADH fluorescence, propionaldehyde substrate; 220,000 compounds, 7.3% hits; P00352;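 further: potency means the concentration at half of the fitted maximal effect; plate controls were no enzyme wells and a reference inhibitor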
Starred values were filed as active, the others as inactive; ? = inconclusive; . = not tested or not shown; [ ] = remark or other dose. Only some compounds are listed: those with a hit (about 11% of all), similar ones and a draw of the others. Unless noted, the call rests on the fitted dose curve; in most records, active means well fitted inhibition curve with a large enough effect (not every such curve was filed as active); inconclusive means small, poorly fitted or top-dose-only effect, or another doubt; inactive means no such curve, though single readings can be large or run the other way. Unless noted, on the % scale 0 is the no-effect control and ±100 the full control effect.

SMILES | HPGD inh | PNC assembly inh | ALDH1A1 block
COCCOC(=O)c1[nH]c2c(c1C)C(=O)CC(c1ccc(F)cc1)C2 (stereo not drawn) | -6% | ? | 5%
COc1c(Cl)cnn(-c2ccc(Cl)c(Cl)c2)c1=O | . | . | -3%
COc1ccc(-c2nc(C3CCCCC3)no2)cc1OC | ? | -26 | 22µM*
COc1ccc(Cc2nnc(NC(=O)Cn3cnc4c3c(=O)n(C)c(=O)n4C)s2)cc1OC | 14µM* | -11 | ?
CCCN1C(=O)S/C(=C\c2ccc(N3CCOCC3)o2)C1=O | . | . | 0.22µM*
CCOC(=O)OCC1OC(C#Cc2ccc(C)cc2C)C=CC1OC(=O)OCC (stereo not drawn) | . | . | -8%[13.5 µM]
Cc1ccc2[nH]c(=O)c(CN(CCCO)S(=O)(=O)c3c(C)ccc4nsnc34)cc2c1 | -9% | -80* | 13µM*
Cc1cc(NS(=O)(=O)c2ccc(NC(=O)c3cc4cc(Br)ccc4oc3=O)cc2)no1 | . | . | 5%
CCOc1cc(/C=C(\C#N)c2[nH]nc(N)c2C#N)ccc1O | 25µM* | 41 | ?
CCN1C(=O)c2cccc3c(NC(=O)C4CCCCC4)ccc1c23 | . | ? | 4µM*
COc1ccc(CCNC(=O)Cc2ccc(OCc3ccccc3)c(OC)c2[N+](=O)[O-])cc1OCc1ccccc1 | -18% | -101* | ?
O=C(O)/C=C\c1ccccc1Oc1cccc(Cl)c1 | . | . | 0%
CN(CCOC(=O)CN1C(=O)c2ccccc2C1=O)C1=NS(=O)(=O)c2ccccc21 | . | . | 0%
COc1ccc(NS(=O)(=O)c2ccc3nc(COc4cccc5ccccc45)[nH]c3c2)cc1 | 35µM* | -12 | 22µM*
COc1cc2c(cc1NC(=O)CN1CCN(S(=O)(=O)c3ccc(C)cc3)CC1)oc1ccccc12 | ? | ? | 7%
O=C(CNC(=O)c1cccc(F)c1)N/N=C/c1ccc(O)c([N+](=O)[O-])c1 | -14% | -20 | 6%
COc1ccc(S(=O)(=O)NC2(C(F)(F)F)N=C(c3ccccc3)NC2=O)cc1 (stereo not drawn) | -1% | -113* | 13%
Cc1ccccc1-n1nnnc1SCC(=O)Nc1ccc(S(=O)(=O)N2CCCC2)cc1 | -4% | ? | 4µM*
COc1ccc(S(=O)(=O)N2CCC(C(N)=O)(N3CCCCC3)CC2)cc1 | -4% | ? | 18µM*
Cc1ccc(Cl)cc1N1CCN(C(=O)c2cc3c(=O)[nH]c4ccccc4c3n2C)CC1 | ? | ? | 19%
COc1cc(NC(=O)Cn2ccsc2=N)c(C)cc1[N+](=O)[O-] | . | . | -9%
Cc1cc(C(F)(F)F)n(-c2nc(C(=O)NN)cs2)n1 | . | . | 2.2µM*
COc1ccc(/C=N/NC(=O)c2cccc([N+](=O)[O-])c2)cc1OC(=O)c1ccccc1 | ? | 2 | ?
COc1ccc(Cn2nnnc2C(c2cc3ccc(OC)cc3[nH]c2=O)N2CCC(C)CC2)cc1 (stereo not drawn) | -8% | 26 | 0.89µM*
Cc1ccc(C(=O)OC(C(=O)Nc2ccc(Cl)cc2C(F)(F)F)c2ccccc2)cc1 (stereo not drawn) | -12% | 20 | -5%
SMILES | HPGD inh | PNC assembly inh | ALDH1A1 block
N#CCSCC(=O)Nc1ccc(Cl)cc1 | -28% | 23 | ?
COc1ccc(NC(=O)CN2CCN(c3ccccc3Cl)CC2)cc1 | -5% | -100* | ?
OCC(O)/C=N/Nc1nc2ccccc2s1 (stereo not drawn) | . | . | 4%
COc1cc(-c2cc(=O)c3ccccc3o2)ccc1O | 35µM* | . | -4%
O=c1onc(-c2cccnc2)n1-c1ccccc1F | . | . | -8%
CCn1cnc2scc(-c3ccccc3)c2c1=O | -9% | -107* | 9%
CCn1c(Cc2ccccc2)nnc1SCC(=O)Nc1ccccc1O | . | . | 8%
CCc1cc(C(=O)Cc2nc3ccccc3s2)c(O)cc1OCC(=O)O | . | . | 1%
O=C(Oc1ccccc1)N1CCN(c2ccc(F)cc2)CC1 | -13% | ? | -7%
CCOC1OC(=O)C(Cl)=C1Nc1ccc(C)cc1C (stereo not drawn) | 2% | 6 | 3%
Cc1ccc(S(=O)(=O)/C(C#N)=C/c2ccccc2OCc2ccccc2)cc1 | ? | -24 | ?
NNc1nc2c(F)cc(F)cc2s1 | -5% | 1 | ?
O=C(NNc1nc2ccccc2nc1C(F)(F)F)c1ccccc1 | -8% | 27 | ?
CNC(=S)N1CCN(c2ccc(Cl)c(Cl)c2)CC1 | . | . | 3%
NS(=O)(=O)c1cccc(NC(=O)CCSc2ccc(Cl)cc2)c1 | -9% | 20 | ?
O=S(=O)(/C=C/c1ccccc1)N1CCN(Cc2ccccc2)CC1 | . | . | -19%
CC(C)n1cc(CN2CCN(CCc3ccccc3)C(CCO)C2)cn1 (stereo not drawn) | . | . | -5%
Cc1ccccc1-n1c(O)c(/C=N/N2CCCCC2c2cccnc2)c(=O)[nH]c1=O (stereo not drawn) | -10% | 10 | 5%
O=C1C2C3C=CC([C@@H]2C(=O)N1C1CC1)[C@H]1C(=O)N(C2CC2)C(=O)C31 (stereo partly drawn) | -6% | 92 | ?
CCC(C)NS(=O)(=O)c1ccc(S(=O)(=O)N(CCc2ccc(OC)c(OC)c2)Cc2cccs2)cc1 (stereo not drawn) | -14% | -17 | -1%
COc1cc(NC2c3ncccc3C(=O)N2Cc2ccco2)cc(OC)c1 (stereo not drawn) | -17% | -22 | 16µM*
COc1ccc2nc(SCC(=O)Nc3c(C)cccc3C)[nH]c2c1 | -17% | -22 | ?
O=C(COC(=O)c1ccco1)Nc1ccc2c(c1)OCO2 | -12% | 21 | ?
Cc1nn(-c2ccccc2)c(/N=C/c2ccccc2O)c1-c1ccccc1 | -26% | ? | ?
O=C(CSc1nnc2scc(-c3ccccc3)n12)Nc1nsc(-c2ccccc2)n1 | ? | 3 | ?
SMILES | HPGD inh | PNC assembly inh | ALDH1A1 block
CCOC(=O)N1CCN(C2OC(=O)c3ccccc32)CC1 (stereo not drawn) | -3% | 35 | -4%
c1ccc(-c2nnc(CSc3nnc(-c4ccncc4)n3Cc3ccco3)o2)cc1 | 20µM* | -6 | 9%
Cc1ccc(S(=O)(=O)N(CCC#N)C2CCCCC2)c2nsnc12 | -18% | 93 | ?
O=C(c1cccc(S(=O)(=O)N2CCc3ccccc3C2)c1)N1CCN(c2ccc(O)cc2)CC1 | -9% | -20 | ?
Cc1ccc(-c2csc(NC(=O)N3CCOCC3)n2)cc1 | . | . | -2%
O=Cc1sc(Nc2ccccc2)nc1Cl | . | . | -7%
COc1ccccc1N1CCN(C(c2ccc(N(C)C)cc2)c2nnnn2CCc2ccccc2)CC1 (stereo not drawn) | -22% | 6 | 22µM*
O=C(CCCO)CCCCCCCCC[C@H]1N[C@H](CO)[C@@H](O)[C@@H]1O | -13% | -23 | -1%
O=c1c(-c2ccc(F)cc2)nc2cnc(N3CCOCC3)nc2n1C[C@H]1CCCO1 | -24% | . | ?
CC(=O)Oc1c(/C=C(\C#N)C(N)=O)[nH]c2ccccc12 | ? | 19 | -2%
Cc1ccc(Sc2c(O)c3ccccc3n(C)c2=O)cc1 | -9% | 30 | -6%
Cc1cccc(NC(=O)CSc2nc3nc4c(cc3c(=O)n2-c2ccccc2)CCCC4)c1 | -25% | 56 | ?
Cc1cc(Br)ccc1S(=O)(=O)n1ccnc1C | . | . | 1%
COc1ccc(C(C)=O)cc1COC(=O)c1ccc2c(c1)OCO2 | -14% | -8 | 10µM*
CCN(CC)CCNC(=O)c1c(C)n(-c2ccccc2)c2cc(Br)c(OC)cc12 | -6% | 10 | 0.63µM*
Cc1ccc(C(=O)Oc2ccc(C(=O)COC(=O)C3CC(=O)N(Cc4ccco4)C3)cc2)cc1 (stereo not drawn) | ? | -19 | 25µM*
COCC(=O)NC(c1ccccc1)c1ccccc1 | -3% | 2 | 3%
Cc1ccsc1/C=N\NC(=O)c1cc(C(C)(C)C)[nH]n1 | . | . | -8%
Cc1ccc2[nH]c(=O)c(C(c3nnnn3C3CCCC3)N(Cc3cccnc3)Cc3ccco3)cc2c1 (stereo not drawn) | -4% | 28 | 4.5µM*
CCOc1ccc(C(=O)Nc2ccc(-c3cc4ccccc4oc3=O)c(C)c2)cc1[N+](=O)[O-] | -23% | -5 | -1%
COC(=O)C1=C(C)NC(=O)C1(NC(=O)c1ccncc1)C(F)(F)F (stereo not drawn) | . | . | -5%
CSc1cccc(CN2CCN(Cc3ccc(F)c(F)c3)C(CCO)C2)c1 (stereo not drawn) | . | . | 7%
